Test results from PubChem BioAssay AID709 (SRMLSC, 2007).
Screen size: about 65,000 compounds; about 3,600 (5.5%) were called active. Shown is part of a subset that was picked to be rich in actives. Values without a mark were called inactive.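 Rule for the calls: active = at 10 µM, mean starting fluorescence two-fold or more over control wells; inactive = the rest.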

Test: intrinsic fluorescence of library compounds, ex339/em460 – biochemical, MLSMR library, data from DPM-DC assay, artefact control, profiling panel (AID 709);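 note: signal is the first read of a kinetic run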
Details: compound autofluorescence, ex339/em460 nm, NADH buffer; at 10 µM; stronger effect = higher value; 1 = no-compound wells, NADH background
With `C=CCn1c2ccccc2c2nnc(SC(CC)C(=O)Nc3nc(C)c(C(=O)OCC)s3)nc21` (stereo not given) the fluorescence fold increase was 1.22.
In the case of `COCCCNC(=O)c1c(F)c(F)c(F)c(F)c1F`, the fluorescence fold increase is reported as 1.04.
Work on `O=C(Nc1ccc(-c2nnc(-c3ccccc3)o2)cc1)C1CCCO1` (stereo not given) yielded a fluorescence fold increase of 1.79.
`O=C(Nc1ccccc1)Nc1ccccc1C(=O)NCc1ccco1` showed a fluorescence fold increase of 1.65.
For `COC(=O)c1c(NC(=O)c2cccs2)sc2c1CCCC2`, the fluorescence fold increase was 2.23 (active).
In the case of `O=C(Nc1ccc(Oc2ccccc2)cc1)c1ccco1`, the fluorescence fold increase is reported as 1.11.
In the case of `Cc1cccc(-n2ncc3c(N4CCc5ccccc54)ncnc32)c1`, the fluorescence fold increase is reported as 2.26 (active).
With `CCCC(=O)Nc1cccc(-c2cn3ccsc3n2)c1` the fluorescence fold increase was 1.09.
Work on `Cc1cc(=O)oc(C)c1C(=O)Nc1cnc2ccccc2c1` yielded a fluorescence fold increase of 1.27.
Molecule `CC1(C)CN=C(N2CCN(c3ncnc4sc5c(c34)CCCC5)CC2)S1` has a fluorescence fold increase of 1.03.
With `O=C(OCC(=O)N1CCN(C(=O)c2ccco2)CC1)c1ccccc1Cc1ccccc1` the fluorescence fold increase was 0.99.
Molecule `CCOC(=O)c1sc2nc(CSCC(=O)OCc3ccc(C(=O)OC)o3)[nH]c(=O)c2c1C` has a fluorescence fold increase of 1.46.
With `CC1(C)Oc2ccc3ccc(=O)oc3c2/C(=C/NCCO)C1=O` the fluorescence fold increase was 1.05.
With `Cc1cccn2c(=O)c3cc(C(=O)NCc4ccccn4)n(C)c3nc12` the fluorescence fold increase was 5.03 (active).
With `CCOC(=O)N1CCN(S(=O)(=O)c2cc3c(cc2C)NC(=O)CO3)CC1` the fluorescence fold increase was 1.11.
With `COc1ccc2[nH]c(=O)c(-c3noc(-c4ccc(F)cc4)n3)cc2c1` the fluorescence fold increase was 1.38.
Molecule `COc1cccc(NC(=O)CN(C)S(=O)(=O)c2ccc(C)cc2)c1` has a fluorescence fold increase of 1.1.
Work on `O=C1c2ccccc2C(O)N1Cc1ccccc1Cl` (stereo not given) yielded a fluorescence fold increase of 1.04.
`CN(C(=O)c1ccno1)c1nnc(-c2cccnc2)s1` gave a fluorescence fold increase of 1.68.
With `COC(=O)C(C)Sc1ccc2nnc(-c3cccc(F)c3)n2n1` (stereo not given) the fluorescence fold increase was 2.06 (active).
`Cc1ccc(S(=O)(=O)c2nc(NCCCn3ccnc3)sc2Cl)cc1` showed a fluorescence fold increase of 1.12.
For `O=C(NCCN1CCOCC1)[C@H](Cc1ccccc1)N1C(=O)c2ccccc2C1=O`, the fluorescence fold increase was 2.12 (active).
`COC(=O)c1ccc2c(c1)S(=O)(=O)NC(=NCCCN1CCOCC1)S2` showed a fluorescence fold increase of 1.06.
With `COC(=O)c1sc(=S)n(-c2ccccc2)c1N` the fluorescence fold increase was 1.02.
`O=C(CC1N=C2c3ccccc3N=C(SCc3ccccc3Cl)N2C1=O)NCc1ccco1` (stereo not given) showed a fluorescence fold increase of 1.58.
Work on `Cc1cc2cc(CN(Cc3cccs3)Cc3nnnn3CC3CCCO3)c(=O)[nH]c2cc1C` (stereo not given) yielded a fluorescence fold increase of 1.42.
With `CN1CCc2c(sc3c2c(NCc2ccco2)nc2nnnn23)C1` the fluorescence fold increase was 2.08 (active).
For `O=C(CSc1nc2ncccc2[nH]1)Nc1ccc2c(c1)OCCO2`, the fluorescence fold increase was 1.01.
Molecule `CCOc1cccc(NC(=O)C2CCCN(S(=O)(=O)c3ccc(OC)cc3)C2)c1` (stereo not given) has a fluorescence fold increase of 1.02.
Molecule `Cc1ccc2nc(-c3ccccc3)cc(C(=O)O)c2c1` has a fluorescence fold increase of 1.22.
`CCOC(=O)N1CCN(Cc2oc(CO)cc(=O)c2O)CC1` showed a fluorescence fold increase of 1.04.
With `Cc1cccc(OCc2nnc(SCn3nnc4ccccc4c3=O)o2)c1` the fluorescence fold increase was 1.07.
In the case of `COc1ccc(-c2nnc(SCC(=O)c3cccs3)o2)c(OC)c1`, the fluorescence fold increase is reported as 1.12.
With `Clc1ccc(Cc2nnc(-c3cccs3)o2)cc1` the fluorescence fold increase was 1.11.
`CCN(Cc1cc2cc(C)ccc2[nH]c1=O)S(=O)(=O)c1ccccc1` showed a fluorescence fold increase of 1.54.
For `Cc1cc2nc(-c3ccc(NC(=O)c4cccnc4)cc3)oc2cc1C`, the fluorescence fold increase was 2.26 (active).
With `COc1ccc2c3c(c(=O)oc2c1OCC(=O)C(C)(C)C)CCCC3` the fluorescence fold increase was 2.12 (active).
In the case of `Cc1ccc(S(=O)(=O)c2c(N)n(C)c3nc4ccccc4nc23)cc1`, the fluorescence fold increase is reported as 3.95 (active).
`Fc1c(F)c(C(F)(F)F)c(F)c(F)c1N1CCN(c2ccc3nnc(C(F)(F)F)n3n2)CC1` gave a fluorescence fold increase of 1.93.
In the case of `O=C(CSc1nnc(Cc2ccccc2)n1-c1ccccc1)N1CCOCC1`, the fluorescence fold increase is reported as 1.04.
In the case of `CSc1nnc(CNC(=O)c2ccccc2)n1-c1ccc(F)cc1`, the fluorescence fold increase is reported as 1.11.
`O=C(Cn1nnc2ccccc2c1=O)Nc1cc(C(F)(F)F)ccc1N1CCOCC1` showed a fluorescence fold increase of 1.02.
In the case of `Cc1cccc(-n2c(N)cc(=O)nc2SC(C)C(=O)NC2CCCCC2)c1` (stereo not given), the fluorescence fold increase is reported as 1.06.
With `CCn1c(=O)cc(SCC(=O)NCc2ccc3c(c2)OCO3)c2ccccc21` the fluorescence fold increase was 1.2.
For `CCCC(=O)NC(C)C(c1cccs1)N1CCN(c2ccccc2)CC1` (stereo not given), the fluorescence fold increase was 0.99.
With `Brc1cnc(N2CCCC2)nc1N1CCCCC1` the fluorescence fold increase was 1.08.
With `CN(C)c1nc2n(c(=O)n1)CCO2` the fluorescence fold increase was 1.07.
In the case of `O=C(NCc1ccccn1)c1ccc2nc(-c3ccco3)c(-c3ccco3)nc2c1`, the fluorescence fold increase is reported as 1.72.
With `O=C(Nc1cnn(Cc2ccc(Cl)cc2)c1)C1CCCC1` the fluorescence fold increase was 1.03.
For `CCCCn1c(SCC(=O)NCC2CCCO2)nc2ccc(N3CCOCC3)cc2c1=O` (stereo not given), the fluorescence fold increase was 4.22 (active).
In the case of `CCn1c(=N)c(S(=O)(=O)c2ccc(F)cc2)cc2c(=O)n3ccccc3nc21`, the fluorescence fold increase is reported as 3.45 (active).
With `Fc1ccc2[nH]c3c(N4CCSCC4)ncnc3c2c1` the fluorescence fold increase was 1.68.
With `CCc1nnc(NC(=O)c2c(O)c3c([nH]c2=O)CCCC3)s1` the fluorescence fold increase was 1.12.
In the case of `Cc1ccc(OCC(=O)Nc2ccc(-c3nc4ncccc4o3)cc2)cc1`, the fluorescence fold increase is reported as 3.7 (active).
`COCCCNC(=O)c1ccc2c(c1)ncn2-c1ccccc1OC` gave a fluorescence fold increase of 1.07.
In the case of `CN1c2ccccc2-c2nc3ccccc3n2C1c1ccco1` (stereo not given), the fluorescence fold increase is reported as 2.31 (active).
With `Clc1cccc(-c2nc3nc4ccccc4nc3n2Cc2ccco2)c1` the fluorescence fold increase was 1.65.
Molecule `Cc1cccc(OCc2nnc(SCC(=O)N3CCN(C(=O)c4ccco4)CC3)n2C)c1C` has a fluorescence fold increase of 1.11.
Work on `CCCC(=O)N=c1sc2cccc(F)c2n1C` yielded a fluorescence fold increase of 1.09.
`CCOC(=O)C1CCN(C(=O)C2CCN(S(=O)(=O)N3CCCC3)CC2)CC1` gave a fluorescence fold increase of 1.03.
For `CCn1c(=N)c(C(=O)NCCCOC)cc2c(=O)n3cccc(C)c3nc21`, the fluorescence fold increase was 3.83 (active).
Work on `Cc1ccc(N(C(=O)CC2NC(=O)NC2=O)C2(C(=O)NC3CCCC3)CCCCC2)cc1` (stereo not given) yielded a fluorescence fold increase of 1.11.
Work on `C=CCNC(=O)CCCOc1cccc(C)c1` yielded a fluorescence fold increase of 1.09.
Molecule `O=C(NCc1ccco1)c1cnn2c(C(F)(F)F)cc(-c3ccco3)nc12` has a fluorescence fold increase of 1.6.
In the case of `CCOC(=O)CSc1nnc(-c2ccco2)n1C`, the fluorescence fold increase is reported as 1.04.
